“And” between values parts separate entries of the source, which are not always exact repeats. Equal entries are not always repeated. More than one record can exist for a structure, and the calls need not agree. The source made the active and inactive calls. Rule for the calls: active = hit-call score of the fitted dose curve at least 0.9, where 1 is the maximum; inactive = score below 0.9.

Test [1] can be described thus: ATG_PXRE_CIS: Attagene CIS-FACTORIAL HepG2 Assay for human Pregnane X Receptor Element (PXRE) (AID 2282957). The note with it: HepG2 Attagene CIS-FACTORIAL PXRE reporter, mRNA; actives raise or lower the signal. The gist of the method:
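Transfect HepG2 with MRTUs (cis promoter elements); dose chemical, incubate 24 h; isolate RNA, RT with oligo(dT), PCR, 6-FAM label, HpaI cut, CE. Gain/loss fit vs DMSO.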

A short description of test [2]: ATG_PPRE_CIS: Attagene CIS-FACTORIAL HepG2 Assay for human Peroxisome Proliferator-activated Response Element (PPRE) (AID 2282958). As to conditions: HepG2 PPRE cis-element reporter, Attagene transcription factor profiling; actives raise or lower the signal. Put shortly:
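Measured endpoint: PPRE-controlled reporter mRNA, detected by RT-PCR and capillary electrophoresis fluorescence, from transiently transfected HepG2 cells 24 h after dosing. Curves fitted in both directions using DMSO baseline.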

A short description of test [3]: ATG_RORE_CIS: Attagene CIS-FACTORIAL HepG2 Assay for human RAR-related Orphan Receptor Element (RORE) (AID 2282959). As to conditions: HepG2 Attagene cis-factorial RORE reporter, mRNA; actives raise or lower the signal. The gist of the method: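 Transiently transfected HepG2 reporter cells were treated 24 h. Reporter transcripts were detected by RT-PCR and capillary electrophoresis, with bidirectional fitting against DMSO.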

Test [4] is described as follows: ATG_Sox_CIS: Attagene CIS-FACTORIAL HepG2 Assay for human SRY-box transcription factor (SOX) (AID 2282960). As to conditions: HepG2 Attagene cis-factorial SOX reporter, mRNA; actives raise or lower the signal. The gist of the method: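 Gain- or loss-of-signal endpoint, fitted bidirectionally with DMSO as negative control. Based on reporter mRNA from transfected HepG2 cells harvested 24 h post-treatment and quantified via RT-PCR and capillary electrophoresis.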

Test [5] concerns the target Transcription factor Sp1 (Homo sapiens) (UniProt P08047). The test can be described thus: ATG_Sp1_CIS: Attagene CIS-FACTORIAL HepG2 Assay for human Specificity Protein 1 (Sp1) (AID 2282961). The note with it: HepG2 Sp1 cis-reporter transcription, actives raise or lower the signal. Put shortly: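 Endpoint reflects endogenous Sp1 transcriptional activity, not an exogenous fusion protein: HepG2 cells with transfected cis-regulated reporters, 24 h dosing, RT-PCR/capillary electrophoresis mRNA read-out, DMSO-normalised bidirectional fit.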

Test [6] in a line: ATG_SREBP_CIS: Attagene CIS-FACTORIAL HepG2 Assay for human Sterol Regulatory Element Binding (SREBP) (AID 2282962). As to conditions: HepG2 Attagene cis-factorial SREBP reporter, mRNA; actives raise or lower the signal. The gist of the method:
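HepG2 cells transiently transfected with multiplexed cis-element reporter units report endogenous transcription factor activity. After 24 h of chemical exposure, reporter mRNA was quantified by RT-PCR, 6-FAM labelling, HpaI digestion and capillary electrophoresis; bidirectional fits used DMSO as baseline.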

Test [7] deals with Signal transducer and activator of transcription 3 (Homo sapiens) (UniProt P40763). The test can be described thus: ATG_STAT3_CIS: Attagene CIS-FACTORIAL HepG2 Assay for human Signal Transducer and Activator of Transcription 3 (STAT3) (AID 2282963). The note with it: HepG2, Attagene cis-factorial STAT3 reporter transcription; actives raise or lower the signal. The gist of the method: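 Endogenous STAT3-responsive cis-element activity was read in transiently transfected HepG2 cells after 24 h treatment. Reporter transcripts were quantified via RT-PCR and capillary electrophoresis, with DMSO as negative control and bidirectional curve fitting.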
Sequence of Signal transducer and activator of transcription 3 (Homo sapiens) (P40763 whole entry, looked up): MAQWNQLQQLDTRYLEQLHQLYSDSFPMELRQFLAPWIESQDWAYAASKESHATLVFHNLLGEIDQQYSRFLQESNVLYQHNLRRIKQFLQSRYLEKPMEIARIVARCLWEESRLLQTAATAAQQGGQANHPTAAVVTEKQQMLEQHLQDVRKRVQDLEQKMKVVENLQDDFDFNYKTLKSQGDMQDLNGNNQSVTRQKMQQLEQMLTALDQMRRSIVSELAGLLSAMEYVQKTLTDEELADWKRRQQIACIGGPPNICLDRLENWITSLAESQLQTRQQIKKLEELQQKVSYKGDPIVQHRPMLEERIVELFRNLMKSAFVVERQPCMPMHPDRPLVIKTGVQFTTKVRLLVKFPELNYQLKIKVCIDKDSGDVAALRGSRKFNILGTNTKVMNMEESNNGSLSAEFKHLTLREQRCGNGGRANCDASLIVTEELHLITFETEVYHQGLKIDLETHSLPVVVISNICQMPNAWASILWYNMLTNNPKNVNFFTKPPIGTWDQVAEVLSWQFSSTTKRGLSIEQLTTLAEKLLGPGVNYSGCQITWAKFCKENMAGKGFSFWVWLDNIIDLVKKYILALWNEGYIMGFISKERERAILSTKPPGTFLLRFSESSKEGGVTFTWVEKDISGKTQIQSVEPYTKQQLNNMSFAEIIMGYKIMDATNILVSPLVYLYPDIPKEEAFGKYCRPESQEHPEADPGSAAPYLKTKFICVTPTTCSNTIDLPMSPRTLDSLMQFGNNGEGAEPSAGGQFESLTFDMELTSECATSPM

Test [8] can be described thus: ATG_TA_CIS: Attagene CIS-FACTORIAL HepG2 Assay for human TA Basal Promoter (AID 2282964). As to conditions: HepG2 Attagene CIS-factorial TA basal promoter reporter; actives raise or lower the signal. The gist of the method: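 Transient MRTU transfection of HepG2 preceded 24 h compound exposure. Reporter mRNA levels were then read by RT-PCR with capillary electrophoresis, and this background-control endpoint was fitted bidirectionally to DMSO.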

A short description of test [9]: ATG_TCF_b_cat_CIS: Attagene CIS-FACTORIAL HepG2 Assay for human T-Cell-Factor with beta-catenin (TCF/b-cat) (AID 2282965). The note with it: HepG2 TCF/beta-catenin cis-reporter transcription, actives raise or lower the signal. The gist of the method: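 Endogenous transcription factor activity is captured through cis-promoter reporter constructs transiently introduced into human HepG2 liver cells. Induced reporter mRNA is measured after 24 h and fitted bidirectionally relative to DMSO.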

The nature of test [10]: ATG_TAL_CIS: Attagene CIS-FACTORIAL HepG2 Assay for human TAL Basal Promoter (AID 2282966).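 Note: background control endpoint measuring basal TAL promoter reporter mRNA not a specific factor.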 As to conditions: HepG2 Attagene cis-factorial TAL promoter reporter; actives raise or lower the signal. The gist of the method: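 Fluorescence of labelled reporter cDNA fragments, resolved by capillary electrophoresis, gave the readout. Human HepG2 liver cells carried transiently transfected cis-element reporter units and were treated for 24 hours; activity was fitted bidirectionally against DMSO.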

Sequence of Transcription factor Sp1 (Homo sapiens) (P08047 whole entry, looked up, the tested form may be a part): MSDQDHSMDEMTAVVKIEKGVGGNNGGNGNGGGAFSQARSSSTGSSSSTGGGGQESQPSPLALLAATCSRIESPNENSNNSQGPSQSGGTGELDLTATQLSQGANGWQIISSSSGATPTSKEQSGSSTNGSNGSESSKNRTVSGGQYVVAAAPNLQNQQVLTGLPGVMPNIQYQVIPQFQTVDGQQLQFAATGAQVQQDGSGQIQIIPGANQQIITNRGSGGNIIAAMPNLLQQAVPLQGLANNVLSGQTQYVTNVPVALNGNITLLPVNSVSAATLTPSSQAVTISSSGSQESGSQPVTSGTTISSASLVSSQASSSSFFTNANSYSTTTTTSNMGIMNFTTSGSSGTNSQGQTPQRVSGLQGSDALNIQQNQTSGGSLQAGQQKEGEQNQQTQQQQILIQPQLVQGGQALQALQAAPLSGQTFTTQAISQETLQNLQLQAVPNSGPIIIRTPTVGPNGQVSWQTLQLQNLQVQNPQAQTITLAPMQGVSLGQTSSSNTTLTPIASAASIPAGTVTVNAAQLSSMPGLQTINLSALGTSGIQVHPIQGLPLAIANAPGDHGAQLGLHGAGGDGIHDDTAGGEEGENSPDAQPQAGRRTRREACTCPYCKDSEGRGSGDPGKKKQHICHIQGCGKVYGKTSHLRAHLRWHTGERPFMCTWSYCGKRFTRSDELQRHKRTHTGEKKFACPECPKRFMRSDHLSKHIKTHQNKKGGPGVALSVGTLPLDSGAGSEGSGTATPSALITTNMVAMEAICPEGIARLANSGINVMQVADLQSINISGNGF

For `N#CSCSC#N`, the AC50 (in general, the concentration giving half of the maximal activity seen) in test [1] was 1.26 µM (active). Besides, the compound was classed as inactive in [2], in [3], in [4], in [5], in test [6] and in [7]. Further, the outcome in test [8], in [9] and in test [10] was inactive.

`COc1cccc(C(=O)NN(C(=O)c2cc(C)cc(C)c2)C(C)(C)C)c1C`: the concentration at half-maximal activity (AC50) in [1] was 0.526 µM (active). The outcome in test [2], in test [3], in test [4], in [5], in [6] and in test [7] was inactive. In addition, the call in test [8], in test [9] and in test [10] was inactive.

For `CC1(C(=O)Nc2ccc(O)c(Cl)c2Cl)CCCCC1`, the AC50 is 2.91 µM (active) in test [1], 36.3 µM (active) in [2], 50 µM (active) in [3] and 23.1 µM (active) in test [6]. The compound was called inactive in [4], in test [5], in test [7], in test [8], in [9] and in [10].

On to `CCOP(=S)(OCC)SCCSCC`, for which the AC50 in test [1] was 13.7 µM (active); in test [6], 29.5 µM (active). Also, the result in test [2], in [3], in test [4], in [5], in test [7] and in test [8] was inactive. Besides, the outcome in [9] and in test [10] was inactive.

Regarding `CCCCOC(=O)c1ccccc1C(=O)O`, the compound was classed as inactive in [1], in test [2], in [3], in test [4], in test [5] and in test [6]. For the same compound, the compound was classed as inactive in [8], in test [9] and in test [10].

Take `CCCCN(CC)c1c([N+](=O)[O-])cc(C(F)(F)F)cc1[N+](=O)[O-]`: the AC50 in test [1] is 7.62 µM (active). Further, the outcome in test [2], in [3], in test [4], in test [5], in [6] and in test [7] was inactive. The compound was classed as inactive in test [8], in test [9] and in [10].

As for `C=C(C)[C@H]1Cc2c(ccc3c2O[C@@H]2COc4cc(OC)c(OC)cc4[C@@H]2C3=O)O1`, the compound was classed as inactive in test [1], in [3], in [4], in test [7], in [8] and in [9]. For the same compound, in test [10], the compound was classed as inactive. For the same compound, the AC50 in test [2] is 0.0321 µM (active); in test [5], 0.039 µM (active); in test [6], 0.00445 µM (active).

For the compound `CCOP(=S)(OCC)Oc1ccc([N+](=O)[O-])cc1`, the AC50 in test [1] was 9.68 µM (active); in test [2], 50 µM (active); in test [6], 89.1 µM (active). Further, the compound was called inactive in [3], in test [4], in test [5], in [7], in test [8] and in test [9]. Further, the call in test [10] was inactive.

For the compound `CCOP(=S)(OCC)OC(Cl)C(Cl)(Cl)Cl` (configuration not stated), the figures for the AC50 in test [1] and in test [6] were 35.6 µM (active) and 38.5 µM (active), respectively. The compound was classed as inactive in test [2], in test [3], in test [4], in test [5], in test [8] and in test [9]. In test [10], the outcome was inactive.

As for `CCOP(=S)(OCC)Oc1ccc2c(C)c(Cl)c(=O)oc2c1`, the AC50 in test [1] is 1.46 µM (active); in test [2], 15 µM (active). Besides, the compound was called inactive in [3], in [4], in test [5], in test [6], in test [8] and in test [9]. Besides, in [10], the outcome was inactive.

With `CCOP(=S)(OCC)Oc1cc(C)nc(C(C)C)n1`, the AC50 in test [1] was 4.15 µM (active); in test [2], 26 µM (active); in test [6], 21.7 µM (active). In addition, the outcome in [3], in test [4], in [5], in [7], in [8] and in test [9] was inactive. Further, in test [10], the compound was called inactive.

As to `CCCCOC(=O)[C@@H](C)Oc1ccc(Oc2ccc(C#N)cc2F)cc1`, in test [1], the AC50 is 64.7 µM (active). The call in test [2], in [3], in [4], in test [5], in [6] and in test [8] was inactive. The call in test [9] and in test [10] was inactive.

In the case of `Cc1cc(C2CC2)nc(Nc2ccccc2)n1`, the AC50 in test [1] was 13.4 µM (active); in test [2] it was 22 µM (active); in test [4], 90 µM (active); in test [5], 84.7 µM (active); in test [6], 12.6 µM (active). The result in [3], in test [7], in test [8], in test [9] and in [10] was inactive.

Regarding `COP(=O)(OC)SCn1c(=O)oc2cc(Cl)cnc21`, the AC50 in [1] is 8.16 µM (active); in test [9], 10 µM (active). Moreover, the call in [2], in test [3], in test [4], in [5], in test [6] and in [7] was inactive. The compound was classed as inactive in test [8] and in [10].

In the case of `CN1COCN(Cc2cnc(Cl)s2)C1=N[N+](=O)[O-]`, the AC50 in test [1] was 50 µM (active). Further, the compound was called inactive in test [2], in test [3], in [4], in test [5], in test [6] and in test [7]. Besides, the outcome in test [8], in test [9] and in test [10] was inactive.

On to `CCCOc1nn(C(=O)NS(=O)(=O)c2ccccc2C(=O)OC)c(=O)n1C`, for which the AC50 in [1] is 50 µM (active). In addition, the outcome in test [2], in test [3], in test [4], in test [5], in [6] and in test [8] was inactive. In addition, the call in test [9] and in test [10] was inactive.

With `O=[N+]([O-])c1cc(C(F)(F)F)c(Cl)c([N+](=O)[O-])c1Nc1ncc(C(F)(F)F)cc1Cl`, the half-maximal activity concentration (AC50) in test [1] was 2.84 µM (active) and 1.27 µM (active); in test [2], 14.6 µM (active); in [8] it was 15.4 µM (active); in [9], 16.1 µM (active). Also, the compound was called inactive in test [2], in test [3], in test [4], in test [5], in test [6] and in test [8]. The compound was called inactive in test [9] and in test [10].
